Source: PubChem (several laboratories)
The list is not random: actives were taken first. Their share in the collection is about 1.7%.
CCHF vOTU inh – CCHFV vOTU protease inhibitors, primary screen, biochemical, Pep-AMC substrate, fluorescence. Crimean-Congo hemorrhagic fever virus L polyprotein viral ovarian tumor (vOTU) protease …. inhibition, % at 11.5 µM. 370,000 compounds, 0.55% hits. AID 651958, 2012; in the data active = inhibition above about 30%; also: 0% = vehicle wells with enzyme and 100% = no enzyme wells
PfHsp40 rescue – rescue of yeast from PfHsp40 toxicity, primary screen, S. cerevisiae, ATP luminescence; S. cerevisiae expressing PfHsp40, growth rescue; growth rescue, % at 12.5 µM; 340,000 compounds, 0.68% hits; in the data active = growth rescue above about 28%, passing the limit was not always enough; inconclusive = no clear call, values can overlap the other calls;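 also: yeast W303a lacking pdr1 and pdr3 grown in galactose medium; growth measured after three days at 30 °C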
Mtb bLac sens – beta-lactam sensitization of Mtb H37Rv, H37Rv; inhibition, % at 25 µM; M. tuberculosis H37Rv growth with meropenem, percent inhibition; 330,000 compounds, 0.27% hits; call rule not given here;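 also: growth measured after seven days incubation then overnight dye step; 0% = bacteria only wells and 100% = bacteria with antibiotic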
Mtb hypoxia inh – PubChem AID 1159583 | M. tuberculosis hypoxia-regulated fluorescent reporter, fluorescence | fluorescence inhibition, % (no concentration beside the values) | 300,000 compounds, 0.1% hits; in the data active = fluorescence inhibition mostly above about 23%, no sharp cut-off; inactive = mostly below about 17%
RecA splice inh – Mtb RecA intein splicing inhibitors, primary screen, biochemical, fluorescence, HTS. Protein RecA (Mycobacterium tuberculosis (strain ATCC 25618 / H37Rv)), P9WHJ3. cell-free RecA intein splicing. inhibition, % (concentration not given with the values). 290,000 compounds, 0.75% hits; in the data active = inhibition above about 30%; inconclusive = no clear call, values can overlap the other calls;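 also: 0% = vehicle wells and 100% = reference inhibitor control wells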
Target sequence (P9WHJ3 whole entry, looked up, canonical isoform): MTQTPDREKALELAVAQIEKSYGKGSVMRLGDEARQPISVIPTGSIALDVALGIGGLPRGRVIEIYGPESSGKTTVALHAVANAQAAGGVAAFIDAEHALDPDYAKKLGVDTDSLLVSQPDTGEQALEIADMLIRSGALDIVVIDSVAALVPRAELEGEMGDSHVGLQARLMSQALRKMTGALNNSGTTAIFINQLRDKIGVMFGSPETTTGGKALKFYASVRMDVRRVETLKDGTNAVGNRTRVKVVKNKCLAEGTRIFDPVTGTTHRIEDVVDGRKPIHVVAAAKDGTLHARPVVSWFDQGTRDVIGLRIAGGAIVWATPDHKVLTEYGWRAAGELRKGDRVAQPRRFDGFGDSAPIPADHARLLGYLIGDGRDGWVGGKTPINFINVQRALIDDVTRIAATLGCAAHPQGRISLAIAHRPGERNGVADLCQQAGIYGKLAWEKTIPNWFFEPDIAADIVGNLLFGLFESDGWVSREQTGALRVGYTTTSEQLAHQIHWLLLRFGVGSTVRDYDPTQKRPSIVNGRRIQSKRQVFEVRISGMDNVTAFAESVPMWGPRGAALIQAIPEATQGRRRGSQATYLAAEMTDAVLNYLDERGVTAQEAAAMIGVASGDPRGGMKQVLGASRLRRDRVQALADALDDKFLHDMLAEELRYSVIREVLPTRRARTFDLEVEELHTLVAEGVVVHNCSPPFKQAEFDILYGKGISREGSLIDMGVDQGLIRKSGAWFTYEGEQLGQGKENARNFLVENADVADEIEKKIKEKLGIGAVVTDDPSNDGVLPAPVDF
* marks the source's active call; other numbers are inactive results; ? = inconclusive; · = no result shown.

SMILES | CCHF vOTU inh | PfHsp40 rescue | Mtb bLac sens | Mtb hypoxia inh | RecA splice inh
O=C(N/N=C/c1ccc(-c2cccc([N+](=O)[O-])c2)o1)c1ccccc1O | -3.9 | 1.8 | -1.2 | · | -7.5
CC(Oc1ccccc1)c1ccnc2nc(N=CN(C)C)nn12 (stereo unspecified) | · | · | · | 4.8 | ·
CCCCNC(=O)c1cccc2c(=O)c(C)c(-c3ccccc3)oc12 | -2.2 | -0.3 | 6.4 | 12.4 | -5.5
CN(C)CCCOC(=O)C1c2ccccc2Oc2ccccc21 | 5.8 | 43.6* | -5.0 | · | 6.0
CCCN1CCOC2c3cc(O)ccc3OCC21 (stereo unspecified) | · | · | · | 9.3 | ·
CC(C)CC(=O)/C(=C/c1ccc(N(C)C)cc1)n1cncn1 | 9.4 | -1.2 | 0.8 | -3.3 | -0.9
Cc1nnsc1S(=O)c1ccc(Cl)cc1 (stereo unspecified) | 7.8 | 0.1 | -2.8 | 23.9 | -0.2
O=C(O)C/C(=C\c1cccc(NC(=O)c2ccccc2Cl)c1)c1nc2ccccc2s1 | 25.9 | 28.0* | 0.0 | -9.2 | 0.8
COc1cc(/C=C2\SC(=S)N(NS(=O)(=O)c3ccc(C)cc3)C2=O)ccc1O | 17.1 | 303.4* | 4.9 | 12.0 | 8.4
CCCCOc1ccc2c(c1)C(=O)c1cc(O)ccc1-2 | 14.4 | 284.1* | 15.8 | 1.7 | 8.6
CC1(C)c2ccccc2-n2c1cc1oc(=O)cc(O)c1c2=O | 17.0 | 59.7* | 4.7 | · | 0.2
O=C(NN=Cc1ccccn1)c1ccc(Cl)cc1 | · | · | · | -3.7 | ·
CCOC(=O)C1C2COc3ccc(Cl)cc3C2N2C(=O)c3cc(OC)ccc3NC(=O)[C@@]12C (stereo partly specified) | · | · | · | -7.9 | ·
CCOC(=O)c1ccc(N2C(=O)CC(N3CCC(O)(c4ccc(Cl)cc4)CC3)C2=O)cc1 (stereo unspecified) | 14.6 | 534.4* | 0.4 | -0.6 | 1.0
CCCCCc1cc(=O)oc2c(C(CCN3CCCC(C)C3)c3ccc(N(C)C)cc3)c(OC)cc(OC)c12 (stereo unspecified) | · | 1.7 | 100.4 | · | 30.9*
Cc1ccc2nc(-c3ccc4c(c3)OCCO4)cn2c1 | -45.6 | 4.0 | 14.9 | · | 2.4
Cn1cc(C=NO)nc2c(=O)n(-c3ccccc3)c(=O)nc1-2 | · | · | · | 38.5* | ·
CCCCNc1c(-c2ccc(SC3CCCCC3)c(OC)c2)nc2ccc(C)cn12 | -15.6 | 173.6* | 99.3 | · | ·
CN(C)/N=C/c1ccc([N+](=O)[O-])cc1[N+](=O)[O-] | -9.2 | 30.8* | 1.2 | · | -3.1
CCC(Oc1ccccc1)C(=O)Nc1ncc([N+](=O)[O-])s1 (stereo unspecified) | 17.9 | 166.2* | 1.0 | 5.1 | 17.2
NC(N)=N/N=C/c1ccc(N(c2ccccc2)c2ccccc2)cc1 | -54.0 | 105.5* | 99.5 | · | -122.3
N#Cc1ccc(C=NNC(=O)CCc2ccc(S(=O)(=O)N3CCOCC3)cc2)cc1 | · | · | · | 5.3 | ·
COC(=O)CC=CC(C)C(C=NOCC1OC(c2ccccc2)C=CC1Oc1ccc(OC)cc1)OC (stereo unspecified) | · | · | · | 11.1 | ·
O=C(NCc1ccc2c(c1)OCO2)c1cc(COc2c(F)cccc2F)on1 | 10.3 | 0.2 | ? | -1.5 | 1.0
CCOC(=O)NC(=O)CSc1ccccn1 | 9.2 | -1.2 | 1.4 | 6.1 | 0.4
SMILES | CCHF vOTU inh | PfHsp40 rescue | Mtb bLac sens | Mtb hypoxia inh | RecA splice inh
COc1ccc(C2C=CCN(S(=O)(=O)c3ccc4ccccc4c3)C(C)C(=O)N2Cc2ccc(F)cc2)cc1 (stereo unspecified) | · | · | · | 4.8 | ·
CC(C(=O)Nc1cccnc1)N1C(=O)c2ccccc2C1=O (stereo unspecified) | -11.8 | 0.1 | 6.3 | 7.6 | -1.4
CCn1c(SCC(=O)Nc2ccc(NC(C)=O)cc2)nc2c([nH]c3ccccc32)c1=O | -3.7 | 40.8* | 9.2 | -0.5 | -3.8
CCOC(=O)Cc1cc(=O)[nH]c(N=C(NC(=O)c2ccccc2)Nc2ccccc2C(F)(F)F)n1 | · | · | · | 4.7 | ·
CNc1ccc(/C=C(\CCC(=O)O)c2nc3ccccc3s2)cc1[N+](=O)[O-] | 15.8 | -1.6 | 5.7 | 3.6 | 1.8
O=[N+]([O-])c1ccc(C=NNc2ccccc2)cc1 | 1.0 | 30.1* | · | 9.2 | ·
O=C(OCCCOC(=O)c1ccc([N+](=O)[O-])o1)c1ccc([N+](=O)[O-])o1 | -3.6 | 2.8 | 100.0 | 70.7* | -3.9
Cc1cccc(C)c1NC(=O)COC(=O)c1ccc([N+](=O)[O-])o1 | 22.9 | 32.3* | 51.2 | 20.5 | ·
O=Nc1c(O)n(Cc2ccc(Cl)cc2Cl)c2ccccc12 | 10.9 | 90.0* | 0.5 | 1.9 | ·
Cc1c(C(=O)O)c(=O)n(-c2ccccc2)n1-c1ccccc1 | -8.2 | -2.2 | -2.7 | -1.0 | 1.5
O=C1C=C(c2ccc(C(=O)O)c(Cl)c2)CC(c2ccc3c(c2)OCO3)C1 (stereo unspecified) | · | · | · | -4.5 | ·
N#Cc1c(Nc2ccccc2)[n+]([O-])c2ccc(Cl)cc2[n+]1[O-] | 20.1 | 68.7* | · | · | ·
CCCC(=O)N1CC(=O)Nc2ccc(Br)cc2C1c1ccc(F)cc1 (stereo unspecified) | -10.7 | 1.7 | 5.2 | 3.2 | 1.2
COC(=O)C1(O)CC(C(C)C)=NN1C(=O)c1ccccc1 (stereo unspecified) | -12.7 | 45.0* | -1.8 | -8.1 | -0.3
CC(Oc1ccc(Cl)cc1Cl)C(=O)NN=C1CCCc2ccccc21 (stereo unspecified) | · | · | · | -7.6 | ·
O=C(COC(=O)c1ccc([N+](=O)[O-])o1)Nc1ccc2c(c1)OCO2 | 12.6 | 66.9* | 82.6 | 9.6 | ·
O=C(c1ccccc1)N1N=C(c2ccccc2)CC1(O)C(F)(F)F (stereo unspecified) | 8.0 | 1.4 | 14.2 | 10.8 | 3.3
C/C(=C\c1ccco1)C1C(C#N)=C(N)Oc2n[nH]c(-c3ccc(C)cc3)c21 (stereo unspecified) | 4.5 | -0.7 | -1.6 | -2.0 | 21.0
O=[N+]([O-])c1ccc(S(=O)(=O)c2ccccc2)nc1 | 10.9 | 288.6* | 100.6 | · | 15.9
O=C(O)COc1ccccc1C(Nc1ccccn1)c1cc(Cl)c2cccnc2c1O (stereo unspecified) | 12.2 | 57.9* | 10.9 | -3.3 | 17.7
CC(=NNC(N)=O)C1CC(CC(C)C)C(=O)O1 (stereo unspecified) | · | · | · | -1.2 | ·
CCN(CC)S(=O)(=O)c1cccc(C(=O)Nc2nncs2)c1 | -9.8 | 0.7 | 7.3 | -2.4 | -2.8
O=C(NN=Cc1ccc(O)cc1O)C1CC1 | · | · | · | 0.5 | ·
COc1ccc(S(=O)(=O)NC2CC3CCC2C3)cc1 (stereo unspecified) | -8.3 | 95.0* | -2.8 | 5.8 | 0.5
Cc1nc2c(F)c(F)c(C(F)(F)F)c(F)c2[nH]1 | 7.2 | 87.6* | -6.9 | · | 10.4
SMILES | CCHF vOTU inh | PfHsp40 rescue | Mtb bLac sens | Mtb hypoxia inh | RecA splice inh
COc1ccc2c(c1)[C@H]1[C@H](CO2)[C@H](c2ccccc2)[C@]2(C)C(=O)Nc3ccc(C)cc3C(=O)N12 | 15.1 | 20.1 | 7.9 | · | ·
COc1ccc(C(=O)On2c(-c3ccc(Br)cc3)nc3ccccc3c2=O)cc1 | 1.2 | 375.0* | 86.5 | -14.6 | 1.8
O=C1C=C(Nc2ccc(F)cc2)c2ccccc2C1=O | 22.0 | -1.7 | 98.5 | · | ·
CCc1[nH]nc2c1C(c1cccc(OC(=O)N3CCOCC3)c1)C(C#N)=C(N)O2 (stereo unspecified) | -16.0 | 1.6 | 10.9 | 7.5 | 69.5*
CC1Nc2ncnc(N3CCc4ccccc4C3)c2N(Cc2ccc(Cl)cc2)C1=O (stereo unspecified) | · | -0.3 | 0.0 | -1.8 | 31.6*
C[C@@]12C(=O)Nc3ccc(Br)cc3C(=O)N1[C@H]1c3ccccc3OC[C@@H]1[C@@H]2c1ccccc1 | · | 127.6* | 83.7 | · | ·
O=S(=O)(c1ccccc1)C(C=NO)/C=C/c1ccccc1 (stereo unspecified) | · | · | · | -18.5 | ·
O[C@@H](c1cc(C(F)(F)F)nc2c(C(F)(F)F)cccc12)[C@H]1CCCCN1 | 0.8 | 1.9 | 98.3 | · | -4.8
CC1C(=O)C(C)C(c2cc(Cl)ccc2O)NC1c1cc(Cl)ccc1O (stereo unspecified) | -9.2 | 0.5 | -0.8 | -6.4 | 49.8*
